a7 integrin act: activates integrin-mediated alleviation for muscular dystrophy | alpha7betagal myoblasts, beta-gal FDG fluorescence, 48 h | 0.064% of 350,000 active | AID 624291 | Potency, µM (series often up to 38.3 µM), hits mostly activators; further: nearly all actives have a fitted effect of over 60% in size
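alpha7betagal+/- myoblasts (passage 13, 250/well) treated 48 h at 37C with compounds at 1:260 dilution of DMSO stock. Lysed, then beta-galactosidase activity read as FDG fluorescence (ex 480/em 540) after 30 min, with pre-read for autofluorescence.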
BCR signal inh: blocks chronic active B-cell receptor signaling; 0.05% of 340,000 active; AID 493014; Potency, µM (titrated, usually from 46.1 µM), hits mostly inhibitors; ABC-DLBCL IkBa-CBG/CBR reporter, luminescence ratio, 4 h; active means well fitted inhibition curve with a large enough effect in the signal ratio, with a control signal flat, not every such curve was filed as active; inconclusive means small, poorly fitted or top-dose-only effect, or effect the other way, or a change in a side signal; the % refers to the signal ratio
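Cell line TMD8 (human ABC DLBCL), stably expressing tet-inducible CBG68-IkBa fusion and CBR; IMDM/0.5% FBS; cpd up to 46 uM; dox induction, 4 h, 37C/5% CO2; dual luminescence; green/red ratio; MG132 control.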
Mito fusion yeast: mitochondrial division inhibition or fusion activation | S. cerevisiae fusion-defective mutant growth rescue, CellTiterGlo 48 h | Potency, µM (top dose mostly 46.1 µM), hits mostly activators | 0.23% of 320,000 active | AID 485298; further: nearly all actives have a fitted effect of over 45% in size
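Read-out: ATP-based luminescence (CellTiterGlo, 10 min ambient) reporting growth of fusion-defective ts yeast after 48 hours at 37C on glycerol/ethanol YPEG medium in the presence of compound.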
uPA surface inh: cell surface uPA generation inhibition | cell surface uPA generation assay, qHTS | Potency, µM (doses to about 38.3 µM), usual class: inhibitors | 0.31% of 330,000 active; active means well fitted inhibition curve with a large enough effect; inconclusive means small, poorly fitted or top-dose-only effect; inactive means no such curve, though single readings can be large or run the other way; tested in mouse RAW 264.7 cells; further: nearly all actives have a fitted effect of over 55% in size
VP16 counter: Gal4-VP16 reporter inhibition counter-screen. Drosophila S2 Gal4-VP16 UAS-luciferase, luminescence, 20 h. Potency, µM (doses to about 53.6 µM), most hits filed as inhibitors. 3.5% of 310,000 active. AID 2546;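 further: Gal4-VP16 expression switched on by copper sulfate through the metallothionein promoter; nearly all actives have a fitted effect of over 50% in size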
RORgamma inh: blocks mouse ROR gamma transcriptional activity | P51450 | Drosophila S2 Gal4-RORgamma UAS-luciferase reporter, 20 h | Potency, µM (highest dose often 53.6 µM), most hits filed as inhibitors | 5.4% of 310,000 active | AID 2551; further: nearly all actives have a fitted effect of over 60% in size
Target sequence (P51450 whole entry, looked up, the tested form may be a part): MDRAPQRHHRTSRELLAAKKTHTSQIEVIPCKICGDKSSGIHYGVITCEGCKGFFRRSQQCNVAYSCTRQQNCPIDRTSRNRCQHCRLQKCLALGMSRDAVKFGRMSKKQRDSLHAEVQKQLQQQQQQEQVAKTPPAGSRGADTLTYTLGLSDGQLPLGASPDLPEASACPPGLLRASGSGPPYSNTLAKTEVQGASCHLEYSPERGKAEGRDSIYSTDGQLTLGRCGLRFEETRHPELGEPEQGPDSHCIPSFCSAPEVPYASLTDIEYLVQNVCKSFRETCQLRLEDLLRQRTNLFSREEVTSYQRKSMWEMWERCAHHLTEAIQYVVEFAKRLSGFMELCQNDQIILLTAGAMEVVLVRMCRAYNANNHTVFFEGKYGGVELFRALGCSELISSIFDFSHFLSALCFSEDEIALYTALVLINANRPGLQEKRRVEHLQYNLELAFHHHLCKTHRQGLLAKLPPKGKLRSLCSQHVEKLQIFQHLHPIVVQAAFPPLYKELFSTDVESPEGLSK
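Read-out: Photinus luciferase luminescence; inhibitors lower reporter signal. Insect Schneider cells with Gal4-ROR gamma fusion under metallothionein promoter, UAS reporter; 700 uM final copper sulfate induction, 20 hr, ambient temperature.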
Of the large screens only hits and unclear results are named; the others gave an inactive call; ! = a repeat was not active. Sampled rows, rich in hits. Any-hit rate of the full collection: about 5.5%. Unless noted, the call rests on the fitted dose curve; in most records, active means well fitted curve in the direction sought with a large enough effect; inconclusive means small, poorly fitted or top-dose-only effect, or another doubt; inactive means no such curve, though single readings can be large; an effect the other way counts as inactive or inconclusive.

CCc1nnc(NC(=O)c2ccc(S(=O)(=O)N3CCCc4ccccc43)cc2)o1	BCR signal inh inconclusive, uPA surface inh inconclusive, VP16 counter 0.562µM, RORgamma inh 0.355µM
Cc1c(Br)c([N+](=O)[O-])nn1CC(=O)N(C)Cc1ccccc1	none
Cc1cc(OCC(=O)NNC(=S)NC(=O)c2cccs2)ccc1Cl	BCR signal inh inconclusive, VP16 counter inconclusive, RORgamma inh 7.94µM
Cc1ccc(O)c(NC(=S)NC(=O)CC(C)C)c1	VP16 counter inconclusive, RORgamma inh inconclusive
CSc1cccc(NC(=O)c2cccc3cccnc23)c1	BCR signal inh inconclusive
O=C(N/N=C/c1cccc([N+](=O)[O-])c1)c1cccc(Br)c1	RORgamma inh inconclusive
CCOC(=O)c1c(-c2ccc(OC)cc2)csc1NC(=O)CNCc1ccco1	BCR signal inh inconclusive, VP16 counter 5.6µM, RORgamma inh 5µM
O=C(CCN1C(=O)/C(=C/c2ccccc2)SC1=S)NNC(=O)c1ccncc1	a7 integrin act inconclusive, BCR signal inh inconclusive
Cc1nc([N+](=O)[O-])c(Br)n1CC(=O)c1ccccc1	VP16 counter inconclusive, RORgamma inh 4µM
CCCCCCCCCCCC[n+]1ccc2ccccc2c1	VP16 counter 5µM, RORgamma inh inconclusive (no result: a7 integrin act, BCR signal inh, Mito fusion yeast, uPA surface inh)
CCCNC(=O)c1ccc(Cn2cc(-c3ccc(OC)cc3)nc2C(C)N)cc1 (stereo not given)	none (no result: VP16 counter, RORgamma inh)
COCCCn1c(=O)c2ccccc2n(CC(=O)Nc2ccc3c(c2)OCCO3)c1=O	none
COCCNS(=O)(=O)c1ccc(C)c(C)c1C	none
Cc1csc(=N)n1-c1ccc(Cl)cc1	BCR signal inh inconclusive, VP16 counter 11µM, RORgamma inh inconclusive
C=CCOC(=O)C1=C(C)NC(=S)NC1/C=C/c1ccccc1 (stereo not given)	BCR signal inh inconclusive, VP16 counter 6.3µM, RORgamma inh 2.5µM (no result: uPA surface inh)
Cc1ccc2cc(/C=N/Nc3nc4ccccc4[nH]3)c(Cl)nc2c1	BCR signal inh inconclusive, uPA surface inh inconclusive, VP16 counter 1.26µM, RORgamma inh 4.47µM
COc1ccc(Br)cc1/C=C/c1ccc2cccc(O)c2n1	BCR signal inh inconclusive, VP16 counter inconclusive, RORgamma inh 4.47µM
O=C(Nc1nc2c(s1)CCCC2)c1ccc(S(=O)(=O)N2CCCc3ccccc32)cc1	VP16 counter inconclusive, RORgamma inh 11.2µM
O=c1[nH]c(CN(CCc2ccccc2)S(=O)(=O)c2ccc(Cl)cc2)nc2ccccc12	VP16 counter 6.3µM, RORgamma inh 4.5µM
CCN(CC)CCn1c(NCc2ccc(C)o2)nc2ccccc21	RORgamma inh 0.5µM
Cc1nc(Nc2cccc(C(C)O)c2)c2nnn(Cc3ccc(F)cc3)c2n1 (stereo not given)	a7 integrin act inconclusive, BCR signal inh inconclusive
CCCCC/C=C\C\C=C/C=C/C=C/[C@@H](SCC(NC(=O)CCC(N)C(=O)O)C(=O)NCC(=O)O)[C@@H](O)CCCC(=O)O (stereo not given in full)	none (no result: a7 integrin act, BCR signal inh, Mito fusion yeast, uPA surface inh)
c1ccc(-c2nc(NCc3ccco3)c3ccccc3n2)nc1	BCR signal inh inconclusive, VP16 counter 2.82µM, RORgamma inh 1.26µM
Cc1ccc(-c2c(C(=O)N/N=C/c3ccsc3)nnn2-c2nonc2N)cc1	VP16 counter 20µM, RORgamma inh 7.1µM
O=C(/C=C/c1ccc(Cl)cc1Cl)NC(=S)Nc1ccccn1	BCR signal inh inconclusive, VP16 counter 5.01µM, RORgamma inh 2.82µM
O=C(Nc1ccccc1F)c1cc(S(=O)(=O)N2CCOCC2)ccc1N1CCOCC1	none (no result: VP16 counter, RORgamma inh)
CCn1ccnc1CN(C)Cc1cn(-c2cccc(C)c2)nc1-c1cccc(F)c1	BCR signal inh inconclusive, uPA surface inh inconclusive, VP16 counter 15.8µM, RORgamma inh 1.58µM
Cc1cccc(-n2cc(CN(C)Cc3nccn3C)c(-c3cccc(F)c3)n2)c1	VP16 counter inconclusive, RORgamma inh 5.62µM
S=C(NCc1ccccc1)NCc1ccccn1	a7 integrin act inconclusive, RORgamma inh inconclusive
Cc1cccc(C)c1OCC(=O)Nc1ccc2c(c1)OCCO2	a7 integrin act inconclusive, BCR signal inh inconclusive, VP16 counter 2.2µM
Nc1nc2c([nH]c(=S)n2C2OC(CO)C(O)C2O)c(=O)[nH]1 (stereo not given)	none (no result: a7 integrin act, BCR signal inh, Mito fusion yeast, uPA surface inh)

From PubChem
